PfHsp90 yeast 2 – inhibits growth of yeast expressing Plasmodium falciparum Hsp90. S. cerevisiae expressing PfHsp90, BacTiter-Glo ATP, 48 h; yeast lacking PDR1 and PDR3 efflux regulators. inhibition, % at 9.4 µM. 310,000 tested, 0.32% active. AID 504621;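 active = every replicate shows inhibition above about 80%, whatever the replicate mean, limit read from the data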;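 also: 0% = DMSO neutral controls and 100% = 20 µM radicicol positive controls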
V-ATPase pH – regulators of yeast V-ATPase proton transport | S. cerevisiae, pHLuorin cytosolic pH fluorescence | response, % at 10 µM | 350,000 tested, 0.37% active | AID 504577; in the data active = response mostly above about 7.3%, no sharp cut-off; inactive = mostly below about 5.4%; also: actives read high
tim23-1 inh – inhibits growth of tim23-1 mutant yeast; AID 463212; S. cerevisiae tim23-1 growth, BacTiter-Glo luminescence, 24 h; inhibition, % at 20 µM; 330,000 tested, 1.3% active;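 active = growth inhibition of the mutant yeast at or above 50%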;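 also: temperature-sensitive mutant grown at 25 °C; plate controls were DMSO-treated mutant yeast for no effect and medium wells lacking yeast for full effect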
tim10-1 inh – inhibits growth of tim10-1 mutant yeast; S. cerevisiae tim10-1 ts strain growth, BacTiter-Glo, 24 h; inhibition, % at 20 µM; 330,000 tested, 2.2% active; AID 463190;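 active = inhibition of at least 40%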;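 also: mutant grown at 25 °C; 0% = DMSO wells with yeast and 100% = wells holding no yeast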
TIM10 inh – TIM10 yeast growth inhibition; S. cerevisiae TIM10 strain growth, BacTiter-Glo luminescence, 24 h; inhibition, % at 10 µM; 330,000 tested, 1.4% active;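 active = inhibition of 40% or more at the single tested concentration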;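 also: wild-type TIM10 isogenic control strain grown at permissive 25 °C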
tim10-1 confirm – confirmation of tim10-1 mutant yeast growth inhibitors; shares compounds with tim10-1 inh; S. cerevisiae tim10-1 ts strain growth, BacTiter-Glo, 24 h; inhibition, % at 20 µM; 7,400 tested, 56% active;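 active = inhibition of yeast growth at or above a set limit in either of two repeat tests at 20 µM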;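 also: tim10-1 mutant grown at permissive 25 °C to find synthetic lethal compounds; 0% = DMSO yeast wells and 100% = medium wells without yeast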
tim10 confirm – TIM10 yeast growth inhibition, confirmed. shares compounds with TIM10 inh. S. cerevisiae tim10 strain growth, BacTiter-Glo luminescence, 24 h. inhibition, % at 10 µM. 4,600 tested, 63% active. AID 463215;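 active = inhibition of yeast growth at or above a set limit in either of two replicates at 10 µM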;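 also: this counterscreen used the strain with wild-type TIM10; 0% = yeast with DMSO and 100% = medium wells lacking yeast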
tim23-1 conf – tim23-1 yeast growth inhibition, confirmed. AID 463218. S. cerevisiae tim23-1 growth, BacTiter-Glo luminescence, 24 h. 4,400 tested, 83% active. inhibition, % at 20 µM. shares compounds with tim23-1 inh;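 active = inhibition above about 39% in either of two replicate wells at 20 µM, limit read from the data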;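 also: temperature-sensitive tim23-1 mutant grown at 25 °C; 0% = DMSO wells with yeast and 100% = medium wells without yeast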
* = called active by the depositor; ? = inconclusive; . = not tested or not shown. Hits are enriched below; roughly 3.7% of the tested compounds scored in any of these assays.

SMILES	PfHsp90 yeast 2	V-ATPase pH	tim23-1 inh	tim10-1 inh	TIM10 inh	tim10-1 confirm	tim10 confirm	tim23-1 conf
Cc1csc2nc(O)c(C(=O)NC3CCCCCC3)c(=O)n12	.	2	65*	41*	30	16	.	51*
CC1CC(C)CN(C(=O)CCNC(=O)Cn2ccc3ccccc3c2=O)C1 (configuration not stated)	3	-4	-6	-26	-2	.	.	.
O=C(Nc1ccccc1)N(CCc1nc2ccccc2[nH]1)C1CCCC1	.	-6	4	14	8	.	.	.
COc1ccccc1CN1CC(C(=O)NC2CCOCC2)CCC1=O (configuration not stated)	-17	0	2	-2	2	.	.	.
CC(C)N=c1scc(-c2ccco2)n1/N=C/c1ccc(O)c(O)c1	9	9	54*	47*	34	19	.	60*
Cc1cccc(/C(N)=N/OC(=O)c2ccncc2)c1	-50	9	8	26	36	.	.	.
Cc1onc(-c2ccccc2)c1C(=O)Nc1cccc(OC(C)C)c1	-3	0	-12	33	18	.	.	.
CC1CCCN(S(=O)(=O)c2ccc(C(=O)Nc3nnc(C4CC4)o3)cc2)C1 (configuration not stated)	.	1	53*	46*	29	19	.	34
N/C(Cc1ccc(Cl)cc1Cl)=N\OC(=O)c1ccccc1F	4	2	65*	63*	81*	14	88*	53*
COc1ccc(CCNC(=O)COC(=O)CSc2ccc(C(N)=O)cc2[N+](=O)[O-])cc1OC	17	-2	.	.	.	.	.	.
O=C(NC1=NCCS1)c1cc(-c2ccc(F)cc2)nc2ccccc12	-5	1	59*	50*	51*	51*	-8	60*
Cc1ccc(C(=O)O/N=C2\CCCc3ccccc32)cc1	.	2	20	31	33	.	.	.
CN(C)CCN(C(=O)c1ccc2ccccc2c1)c1nc2cc3c(cc2s1)OCCO3	5	2	13	16	12	.	.	.
CC(C)(C)OC(=O)N1CCCC1C(=O)NCCc1ccccc1 (configuration not stated)	-37	1	1	-2	-6	.	.	.
O=C1c2ccccc2-c2n[nH]c3cccc1c23	-26	2	67*	59*	33	25	.	67*
CC1(C)CC(=O)c2cnc(N3CCc4ccccc4C3)nc2C1	-17	0	71*	55*	16	53*	.	52*
O=C(CNC(=S)N(Cc1ccccc1)Cc1ccccc1F)NCc1ccccc1	-45	1	14	26	15	.	.	.
O=C(OCC(=O)N1CCC(c2ccccc2)=N1)c1ccc(Cl)s1	-2	-2	39	12	13	.	.	.
CC(C)CN1C(=O)/C(=C(/C#N)C(=O)NC2CCCCC2)c2ccccc21	.	-1	64*	72*	79*	71*	79*	50*
COc1cc(/C=C/C(=O)c2ccc([N+](=O)[O-])o2)ccc1O	112*	12	96*	96*	97*	97*	99*	99*
O=Nc1c(-c2ccccc2)cc2ccccn12	-41	9	66*	50*	49*	43*	29*	63*
O=C(Oc1ccc(Br)cc1C(=O)/C=C/c1ccccc1F)c1ccco1	-141	-1	60*	41*	70*	40*	62*	43*
CC(C)CSc1nc(N)nc2c1ncn2C1OC(CO)C(O)C1O (configuration not stated)	-23	0	.	.	.	.	.	.
Cc1ccc(-c2cc(C(=O)NC3=NCCS3)c3ccccc3n2)cc1C	-8	-5	.	.	.	.	.	.
CC(C)N1CCN(Cc2ccc(C#CCCO)cc2)CC1CCO (configuration not stated)	-13	-1	1	10	-4	.	.	.
SMILES	PfHsp90 yeast 2	V-ATPase pH	tim23-1 inh	tim10-1 inh	TIM10 inh	tim10-1 confirm	tim10 confirm	tim23-1 conf
CC1(C)CC(=O)C2=C(C1)Oc1nc3ccccc3cc1C2C(C#N)C#N (configuration not stated)	.	0	63*	61*	54*	59*	63*	68*
CSCc1c(C(=O)OCC(=O)c2ccc[nH]2)oc2ccccc12	.	3	59*	51*	67*	19	63*	74*
Cc1ccsc1/C=N/Nc1nc(=O)[nH]nc1C	?	2	50*	52*	43*	50*	48*	56*
O=C(c1ccc([N+](=O)[O-])o1)N1CCc2ccccc21	-13	5	77*	65*	67*	77*	79*	86*
Cc1ccc(N2C(=O)c3ccc(N)cc3C2=O)cc1C	.	-3	52*	42*	34	36*	.	43*
Cc1ccc(C)c(C(=O)O/N=C(\N)c2ccc(Br)cc2)c1	-4	-6	86*	57*	87*	33*	87*	61*
Cc1cccc(Nc2nc(-c3ccc(O)cc3O)cs2)n1	-73	2	87*	43*	33	38*	.	72*
O=C1/C(=C\c2ccncc2)CCc2ccccc21	22	3	72*	65*	60*	62*	62*	39
CC(C)(C)c1cc(-c2csc(Nc3ccccc3)[n+]2Cc2ccc(C(=O)O)cc2)cc(C(C)(C)C)c1O	-137	9	54*	46*	38	57*	.	53*
CCCCCCCCCCCCCCCC[N+](C)(C)CCN(Cc1ccc(OC)cc1)c1ncccn1	106*	1	93*	97*	95*	98*	99*	96*
O=C(COC(=O)CCSc1ccc(F)cc1)NCc1ccc(F)cc1	.	-6	12	11	-11	.	.	.
CCOP(=O)(c1ccc(N(C)C)cc1)C(O)c1ccc(OC)cc1 (configuration not stated)	2	2	10	11	6	.	.	.
COc1ccc(C(=O)C[n+]2cn(C(F)F)c3ccccc32)c(F)c1	.	3	58*	53*	63*	50*	31*	43*
Cc1ccc(CNS(=O)(=O)c2ccc3c(c2)NC(=O)CO3)cc1	0	-1	26	22	6	.	.	.
O=S(=O)(c1cccc(Br)c1)N1CCN(c2ccnc3cc(Cl)ccc23)CC1	-19	-1	52*	50*	36	30*	.	47*
CNC(=O)C(=O)Nc1ccc2c(c1)N(S(=O)(=O)c1cccs1)CCC2	.	-2	30	25	22	.	.	.
CC(=O)c1ccc(NC(=O)COC(=O)CC2CC3CCC2C3)cc1 (configuration not stated)	-15	3	39	-2	10	.	.	.

Bioassay records deposited in PubChem BioAssay by several laboratories.
